From the supplement of paper PMC4709259
Counter-ions that a name gives are not always drawn. ± gives the standard deviation.

Test system: Jurkat
Assay: cell count relative to DMSO control (fraction of control); higher = more cells (less growth inhibition)
Settings: 48 h

SMILES	cell count
CCOC(=O)CC(SP(=S)(OC)OC)C(=O)OCC (configuration not stated) [Malathion] (concentration: 25 µM)	1.06 ± 0.074
CC[C@@H](CO)NC(=O)[C@@H]1C=C2c3cccc4[nH]cc(c34)C[C@H]2N(C)C1 [Methylergonovine Maleate] (concentration: 25 µM)	0.865 ± 0.15
CC(C)c1cccc(C(C)C)c1O [Propofol] (concentration: 25 µM)	1.11 ± 0.027
Cc1cccc([C@H](C)c2c[nH]cn2)c1C [Dexmedetomidine·HCl] (concentration: 25 µM)	0.375 ± 0.13
NC(=O)C[S+]([O-])C(c1ccccc1)c1ccccc1 (configuration not stated) [Modafinil (Schedule Iv)] (concentration: 25 µM)	0.807 ± 0.05
CN1C(=O)CC(=O)N(c2ccccc2)c2cc(Cl)ccc21 [Clobazam] (concentration: 25 µM)	0.64 ± 0.12
NCC1(CC(=O)O)CCCCC1 [Gabapentin] (concentration: 25 µM)	0.935 ± 0.036
COc1cc2c(cc1OC)C1CC(=O)C(CC(C)C)CN1CC2 (configuration not stated) [Tetrabenazine] (concentration: 25 µM)	0.833 ± 0.093
O=C1Nc2ccc(Cl)cc2C(c2ccccc2Cl)=NC1O (configuration not stated) [Lorazepam] (concentration: 25 µM)	0.912 ± 0.056
CCN(C(C)=O)c1cccc(-c2ccnc3c(C#N)cnn23)c1 [Zaleplon] (concentration: 25 µM)	0.664 ± 0.14
COc1ccc(C(CN(C)C)C2(O)CCCCC2)cc1 (configuration not stated) [Venlafaxine·HCl] (concentration: 25 µM)	0.498 ± 0.12
CC(C)C[C@H]1C(=O)N2CCC[C@H]2[C@]2(O)O[C@](NC(=O)[C@@H]3C=C4c5cccc6[nH]c(Br)c(c56)C[C@H]4N(C)C3)(C(C)C)C(=O)N12 [Bromocriptine Mesylate] (concentration: 25 µM)	0.288 ± 0.21
COC[C@@H](NC(C)=O)C(=O)NCc1ccccc1 [Lacosamide] (concentration: 25 µM)	0.639 ± 0.031
CC1C=CC=CCCC=CC=CC=CC=CC(OC2OC(C)C(O)C(N)C2O)CC2OC(O)(CC(O)C(O)CCC(O)CC(O)CC(O)CC(=O)OC(C)C(C)C1O)CC(O)C2C(=O)O (configuration not stated) [Nystatin] (concentration: 25 µM)	0.729 ± 0.11
Oc1ccc2c(c1)[C@@]13CCCC[C@@]1(O)[C@@H](C2)N(CC1CCC1)CC3 [Butorphanol-(+)-Tartrate (Schedule Iv)] (concentration: 25 µM)	0.586 ± 0.075
O=c1[nH]c2ccccc2n1C1CCN(CCCC(c2ccc(F)cc2)c2ccc(F)cc2)CC1 [Pimozide] (concentration: 2.5 µM)	0.663 ± 0.14
Oc1ccc2c3c1O[C@H]1[C@@H](O)CC[C@@]4(O)[C@@H](C2)N(CC2CCC2)CC[C@]314 [Nalbuphine·HCl Dihydrate] (concentration: 25 µM)	0.995 ± 0.17
CN1[C@@H]2CC[C@H]1C[C@@H](OC(=O)C(CO)c1ccccc1)C2 (some centres not stated) [Atropine Sulfate Monohydrate] (concentration: 25 µM)	0.677 ± 0.057
N[C@@H]1C[C@H]1c1ccccc1.N[C@H]1C[C@@H]1c1ccccc1 [Tranylcypromine Hemisulfate] (concentration: 25 µM)	0.931 ± 0.063
O=P1(N(CCCl)CCCl)NCCCO1 (configuration not stated) [Cyclophosphamide (Free Base)] (concentration: 25 µM)	0.623 ± 0.15
Cn1c(CCCC(=O)O)nc2cc(N(CCCl)CCCl)ccc21 [Bendamustine·HCl] (concentration: 25 µM)	0.2666 ± 0.00052
O=[N+]([O-])O[C@H]1CO[C@H]2[C@@H]1OC[C@H]2O[N+](=O)[O-] [Isosorbide Dinitrate] (concentration: 25 µM)	1.04 ± 0.081
NCCCNCCSP(=O)(O)O [Amifostine] (concentration: 25 µM)	0.8 ± 0.12
O=C1Nc2ccc(Cl)cc2C(c2ccccc2)=NC1O (configuration not stated) [Oxazepam] (concentration: 25 µM)	0.645 ± 0.05
N[C@@H](Cc1ccc(N(CCCl)CCCl)cc1)C(=O)O [Melphalan] (concentration: 250 nM)	0.46 ± 0.08
CC(O)(CS(=O)(=O)c1ccc(F)cc1)C(=O)Nc1ccc(C#N)c(C(F)(F)F)c1 (configuration not stated) [Bicalutamide] (concentration: 25 µM)	0.836 ± 0.064
CC(C)N(CCC(C(N)=O)(c1ccccc1)c1ccccn1)C(C)C (configuration not stated) [Disopyramide] (concentration: 25 µM)	0.733 ± 0.14
